Laboratory results published in PubChem BioAssay.
Active and inactive are the calls of the source.

How the values were obtained:
[1] = tested on: Human papillomavirus type 1a protein E7 (residues 44-93); assay: HPV1a E7 fragment binders on microarrays, primary screen, biochemical, small-molecule microarray, residues 44-93, 635 nm fluorescence (AID 1108); details: small-molecule microarray binding, fluorescence 635 nm; higher = more signal;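 further: E7 fragment applied at 1 µg/mL in TBST for 1 h at 4 C; score combines spot fluorescence with its signal to noise ratio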
[2] = modulators of HCV replicon luciferase signal, primary screen, HCV replication inhibitor project, Huh7 cells, luciferase reporter (AID 1109); details: 48 h, higher = more signal;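 further: huh7 hepatoma cells harbouring a luciferase neomycin HCV replicon reporter; luciferase luminescence as measure of HCV replicon replication; test concentration not given here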
[3] = target: Left-right determination factor 2 (Homo sapiens) (UniProt O00292); assay: LEFTY2 binders on small-molecule microarrays, primary screen, biochemical, small-molecule microarray, 635 nm fluorescence scan (AID 1110); details: LEFTY2 binding, higher = more signal
Left-right determination factor 2 (Homo sapiens), sequence (O00292 whole entry, looked up): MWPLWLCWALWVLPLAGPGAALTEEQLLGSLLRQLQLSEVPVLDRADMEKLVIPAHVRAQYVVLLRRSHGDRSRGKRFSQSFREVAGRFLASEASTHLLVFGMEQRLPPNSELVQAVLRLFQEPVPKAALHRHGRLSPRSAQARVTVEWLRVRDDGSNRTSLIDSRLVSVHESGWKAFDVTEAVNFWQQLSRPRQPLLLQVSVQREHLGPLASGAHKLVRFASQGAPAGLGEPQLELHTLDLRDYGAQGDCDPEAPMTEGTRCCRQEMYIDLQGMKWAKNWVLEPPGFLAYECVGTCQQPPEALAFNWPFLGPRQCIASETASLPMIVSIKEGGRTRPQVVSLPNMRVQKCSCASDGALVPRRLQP

[4] = target: Calmodulin-1 (Homo sapiens) (UniProt P0DP23); assay: CALM1 binders on microarrays, EGTA buffer, profiling panel, biochemical, small-molecule microarray, Cy5-labelled CALM1 (AID 1111); details: Cy5-CALM1 binding fluorescence, higher = more signal;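 further: labelled calmodulin applied in Tris saline Tween buffer holding calcium plus EGTA and DTT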
[5] = target: Calmodulin-1 (Homo sapiens) (UniProt P0DP23); assay: calcium-bound CALM1 binders on microarrays, profiling panel, artefact control for SMM control-protein annotation, biochemical, small-molecule microarray, Cy5-labelled CALM1, plus calcium (AID 1112); details: Cy5-CALM1 binding fluorescence, higher = more signal;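 further: score merges spot fluorescence with signal to noise from triplicate slides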
[6] = small-molecule microarray binders of probe aWnt5a, primary screen, biochemical, biotinylated probe, 635/667 nm fluorescence (AID 1113); details: higher = more signal;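 further: score merges 667 nm fluorescence intensity with signal-to-noise per printed feature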
[7] = small-molecule microarray binders of probe aShh, primary screen, biochemical, biotinylated probe, 635/667 nm fluorescence (AID 1114); details: higher = more signal;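 further: probe is biotin-labelled aShh protein from a stem cell growth factor screen; measures binding of labelled protein to compounds printed on the slide; score merges feature fluorescence at 667 nm with signal-to-noise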
[8] = small-molecule microarray binders of probe aNog, primary screen, biochemical, biotinylated probe, 635/667 nm fluorescence (AID 1115); details: higher = more signal;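 further: probe is biotinylated aNog protein used at 0.15 µg/mL for 1 h at 4 C; z-score combines 667 nm fluorescence of each spot with its signal to noise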
[9] = target: Torsin-1A-interacting protein 1 (Homo sapiens) (UniProt Q5JTV8); assay: LAP1 binders from COS7 cell lysate, primary screen, small-molecule microarray, 635/667 nm fluorescence (AID 1116); details: COS7-hLAP1 lysate binding, 635 nm fluorescence, higher = more signal
Torsin-1A-interacting protein 1 (Homo sapiens), sequence (Q5JTV8 whole entry, looked up): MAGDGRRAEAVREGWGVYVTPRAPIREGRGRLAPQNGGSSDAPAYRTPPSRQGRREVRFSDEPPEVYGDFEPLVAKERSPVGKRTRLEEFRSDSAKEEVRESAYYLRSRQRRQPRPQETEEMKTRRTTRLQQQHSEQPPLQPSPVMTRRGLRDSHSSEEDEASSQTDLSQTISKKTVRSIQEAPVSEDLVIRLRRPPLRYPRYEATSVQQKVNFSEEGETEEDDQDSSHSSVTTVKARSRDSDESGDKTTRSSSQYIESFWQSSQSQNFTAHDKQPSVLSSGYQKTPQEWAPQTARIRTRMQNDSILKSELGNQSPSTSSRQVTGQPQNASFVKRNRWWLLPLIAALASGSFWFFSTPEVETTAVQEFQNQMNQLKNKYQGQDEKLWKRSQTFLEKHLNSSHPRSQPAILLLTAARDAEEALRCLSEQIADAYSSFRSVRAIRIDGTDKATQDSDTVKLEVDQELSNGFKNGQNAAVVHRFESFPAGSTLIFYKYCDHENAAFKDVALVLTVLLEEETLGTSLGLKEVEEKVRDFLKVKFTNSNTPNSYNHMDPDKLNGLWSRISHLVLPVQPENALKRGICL

[10] = target: Alpha-bungarotoxin (Bungarus multicinctus) (UniProt P60615); assay: alpha-bungarotoxin binders on microarray, profiling panel, artefact control for SMM control protein annotation, biochemical, small-molecule microarray, Alexa647 label, 635/667 nm fluorescence (AID 1117); details: alpha-BTX-A647 binding fluorescence, higher = more signal
Alpha-bungarotoxin (Bungarus multicinctus), sequence (P60615 whole entry, looked up): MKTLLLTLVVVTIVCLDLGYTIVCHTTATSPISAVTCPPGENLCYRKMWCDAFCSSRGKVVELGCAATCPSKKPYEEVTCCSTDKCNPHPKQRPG

Albumin (Bos taurus) = Albumin (Bos taurus) (UniProt P02769); assay: bovine serum albumin binders on microarray, profiling panel, artefact control for SMM control protein annotation, biochemical, small-molecule microarray, Alexa647 label, 635/667 nm fluorescence (AID 1118); details: BSA-A647 binding, fluorescence 635 nm, higher = more signal;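 further: score merges 667 nm emission intensity and signal-to-noise per printed compound spot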
Albumin (Bos taurus), sequence (P02769 whole entry, looked up): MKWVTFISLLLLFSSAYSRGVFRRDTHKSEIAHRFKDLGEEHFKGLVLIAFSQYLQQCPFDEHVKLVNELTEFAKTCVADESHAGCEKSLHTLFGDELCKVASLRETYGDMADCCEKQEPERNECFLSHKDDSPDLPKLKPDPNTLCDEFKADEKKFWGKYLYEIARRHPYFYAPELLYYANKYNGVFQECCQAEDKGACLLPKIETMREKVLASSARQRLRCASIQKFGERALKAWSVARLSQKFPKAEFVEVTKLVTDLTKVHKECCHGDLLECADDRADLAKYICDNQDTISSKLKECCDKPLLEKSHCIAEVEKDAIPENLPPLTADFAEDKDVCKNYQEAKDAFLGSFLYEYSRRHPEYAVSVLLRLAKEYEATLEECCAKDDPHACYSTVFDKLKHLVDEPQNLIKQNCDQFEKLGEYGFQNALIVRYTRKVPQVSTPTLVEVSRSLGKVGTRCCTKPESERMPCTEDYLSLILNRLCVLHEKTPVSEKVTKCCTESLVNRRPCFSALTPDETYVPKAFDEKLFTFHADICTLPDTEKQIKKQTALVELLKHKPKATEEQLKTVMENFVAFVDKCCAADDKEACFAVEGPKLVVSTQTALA

[11] = small-molecule microarray binders of probe aXIP, primary screen, biochemical, NeuroSMM set, 635/667 nm fluorescence (AID 1119); details: higher = more signal, called active from +8 up or from −8 down;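 further: probe is the protein aXip251-270 applied at 1 µg/mL to compound-printed slides; binding of probe to printed compounds measured as 667 nm fluorescence plus signal to noise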
[12] = small-molecule binders of probe aNOTCH3, primary screen, biochemical, small-molecule microarray, 635/667 nm fluorescence (AID 1120); details: higher = more signal;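 further: probe is a biotin-tagged antibody raised against NOTCH3 rather than NOTCH3 protein; score merges spot fluorescence near 667 nm with spot signal to noise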
[13] = small-molecule binders of probe aNOTCH2, primary screen, biochemical, small-molecule microarray, 635/667 nm fluorescence (AID 1121); details: higher = more signal;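 further: score merges feature fluorescence read at 667 nm with its signal to noise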
[14] = target: Carbonic anhydrase 2 (Homo sapiens) (UniProt P00918); assay: CAII small-molecule binders, profiling panel, biochemical, small-molecule microarray, Alexa647-labelled CAII (AID 1122); details: CAII-A647 binding fluorescence, higher = more signal
[15] = COS7 lysate on small-molecule microarray, probe aHis, 635 nm (AID 1123); details: COS7 cell lysate, fluorescence, higher = more signal;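 further: z-score combines 667nm fluorescence intensity with signal-to-noise per printed compound spot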
[16] = compound binding in COS7 lysate, probe aLAP1, primary screen, cell lysate, small-molecule microarray (AID 1124); details: probe aLAP1, fluorescence, higher = more signal;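 further: lysate comes from COS7 cells expressing LAP1 and is applied at 0.3 µg/mL; score merges spot fluorescence near 667 nm with signal-to-noise over triplicate slides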
Sam68 (KHDRBS1) = assay: Sam68 small-molecule binders, primary screen, biochemical, small-molecule microarray, 635 nm fluorescence (AID 1125); details: small-molecule microarray binding, higher = more signal;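 further: score merges 667 nm channel intensity with signal to noise over triplicate slides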
[17] = tested on: Chordin-like protein 2 (CHRDL2); assay: CHRDL2 small-molecule binders, primary screen, biochemical, small-molecule microarray, 635 nm fluorescence (AID 1126); details: small-molecule microarray binding, fluorescence 635 nm; higher = more signal;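 further: printed compound slides probed with Chrdl2 protein at 4 µg/mL for 1 h at 4 C; score merges 667 nm emission intensity with signal to noise over three replicate slides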
[18] = target: Concanavalin-A (Canavalia ensiformis) (UniProt P02866); assay: ConA small-molecule binders, primary screen, artefact control for SMM control protein annotation, biochemical, small-molecule microarray, Alexa647 label, 635 nm (AID 1127); details: ConA-A647 binding fluorescence, higher = more signal;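 further: z combines 667 nm emission intensity with signal-to-noise across three replicate slides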
Concanavalin-A (Canavalia ensiformis), sequence (P02866 whole entry, looked up): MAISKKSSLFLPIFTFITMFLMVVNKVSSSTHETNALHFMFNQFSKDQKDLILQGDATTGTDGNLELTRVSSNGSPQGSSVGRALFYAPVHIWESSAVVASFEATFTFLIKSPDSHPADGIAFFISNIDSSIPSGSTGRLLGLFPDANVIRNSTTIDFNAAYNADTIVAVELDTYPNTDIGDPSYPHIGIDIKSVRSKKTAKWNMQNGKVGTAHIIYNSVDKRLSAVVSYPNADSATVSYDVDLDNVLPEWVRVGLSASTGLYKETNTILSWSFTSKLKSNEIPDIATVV

Row | Structure (SMILES) | composite z-score [1] | z-score [2] | composite z-score [3] | composite z-score [4] | composite z-score [5] | composite z-score [6] | composite z-score [7] | composite z-score [8] | composite z-score [9] | composite z-score [10] | composite z-score (Albumin (Bos taurus)) | composite Z-score [11] | composite z-score [12] | composite z-score [13] | composite z-score [14] | composite z-score [15] | composite z-score [16] | composite z-score (Sam68 (KHDRBS1)) | composite z-score [17] | composite z-score [18]
1 | CCN1C(=O)[C@H]2[C@H]3[C@H](O)[C@H](O)CC(=NOCc4ccccc4)[C@H]3CC[C@H]2C1=O | -0.0677 | 0.396 | 0.387 | -0.253 | -0.787 | -0.139 | -0.214 | 0.128 | 0.151 | 0.437 | -0.0796 | 0.0894 (inactive) | 0.0258 | -0.041 | 0.336 | 0.452 | 0.491 | -0.144 | 0.248 | 0.21
2 | COC(=O)[C@@]1(Cc2ccc(F)cc2)[C@@H]2C(=CC(=O)[C@H]2CC(=O)C(=O)N(C)C)CN1C(=O)c1ccccc1 | 1.46 | -2.09 | 0.45 | 1.98 | 1.21 | 0.0839 | 1.21 | 0.896 | 1.52 | 0.954 | 0.979 | -1.12 (inactive) | 0.476 | 0.308 | 0.785 | 3.01 | 0.663 | 1.21 | 0.13 | 1.16
3 | CCOC(=O)[C@H](CC(C)C)NC(=O)CCC1CC(OC(=O)NCc2cccc3ccccc23)CC2(CCCC(COC(=O)NCCN3CCOCC3)O2)O1 (stereo not given in full) | 1.26 | -0.814 | 0.444 | 0.144 | -0.854 | -0.176 | -0.0605 | -0.261 | 0.217 | 0.548 | 0.363 | 0.0928 (inactive) | -0.0014 | -0.19 | 0.306 | 0.934 | 0.324 | 1.3 | 0.915 | 0.793
4 | C=CC[C@@H]1C=C[C@H](ON=Cc2ccc(C(=O)N3[C@H](c4ccc(C)cc4)[C@@H](C)CC[C@H]3C(=O)OC)cc2)[C@@H](CO)O1 | 0.792 | -1.52 | 0.432 | -0.36 | -0.621 | -0.148 | -0.16 | -0.0337 | 0.0268 | -0.255 | 0.36 | 0.0811 (inactive) | -0.0971 | -0.132 | -0.0234 | 0.556 | 0.116 | 0.632 | 0.714 | -0.404
5 | O=C1c2ccccc2[C@@]2(Cc3ccccc3N(C3CC3)C2=O)[C@H](c2ccc(CO)cc2)N1Cc1ccccc1C(F)(F)F | 0.223 | -2.39 | -1.18 | -0.48 | -0.382 | -0.154 | 0.0545 | -0.23 | 0.188 | -1.37 | -0.259 | -0.174 (inactive) | 0.062 | -0.0248 | 0.82 | -0.0061 | 0.439 | 0.219 | -0.338 | -0.657
6 | CC1(C)OCC(C(O)C2=CCCCC2=O)CO1 (stereo not given) | 0.198 | -0.751 | 1.07 | 0.465 | -0.927 | 0.0244 | -0.276 | -0.158 | 0.5 | 1.16 | 0.157 | 0.0887 (inactive) | 0.119 | 0.148 | 0.548 | 0.395 | 0.697 | 0.826 | 0.883 | 1.01
7 | COCCCNC(=O)[C@]1(CCC(=O)OC(C)(C)C)N=C(c2ccc(OCCCO)cc2)O[C@@H]1c1ccccc1N=[N+]=[N-] | 1.45 | 0.971 | 0.197 | 1.88 | 0.671 | 0.183 | 0.0948 | 1.56 | 1.21 | 1.64 | 0.913 | 0.201 (inactive) | 0.534 | -0.092 | 0.725 | 3.09 | 0.0106 | 1.31 | -0.18 | 1.17
8 | COc1ccc(CCNC(=O)[C@@H]2c3ccccc3C(=O)N(c3ccc(C)cn3)[C@H]2c2ccc(CO)cc2)cc1 | -0.618 | 0.267 | -1.76 | -0.822 | -0.796 | -0.242 | -0.367 | -0.266 | 3.04 | -0.955 | 0.45 | 0.378 (inactive) | -0.406 | -0.0959 | 0.77 | 1.5 | 0.539 | -0.121 | -1.76 | -1.45
9 | O=C1[C@H]2[C@H]3[C@H](O)[C@H](O)CC(=NOCc4ccccc4)[C@H]3CC[C@H]2C(=O)N1C[C@@H]1CCCO1 | 0.536 | 0.188 | 0.873 | 0.0951 | -0.223 | -0.0685 | -0.138 | 0.0715 | 0.278 | 0.0902 | 0.5 | 0.324 (inactive) | 0.132 | -0.12 | 0.432 | 0.469 | 0.491 | 0.232 | 0.312 | 0.652
10 | CCOC(=O)NN=C1C[C@@H](O)[C@@H](O)[C@@H]2[C@@H]3C(=O)N(C4CCCCC4)C(=O)[C@@H]3CC[C@@H]12 | 0.0883 | -0.336 | 0.342 | -0.29 | -0.401 | -0.0462 | -0.341 | -0.158 | 0.109 | 0.601 | 0.272 | -0.288 (inactive) | -0.0598 | -0.0534 | 0.0286 | -0.636 | 1.25 | 0.39 | 0.645 | 0.616
11 | CC(=O)O[C@H]1C2=C(C(=O)[C@@H]3O[C@@H]31)[C@H]1C(C)O[C@@H]2[C@@]23C(=O)[C@@H]4O[C@@H]4[C@@H](O)C2=CO[C@H](C)[C@@H]13 (stereo not given in full) | -0.667 | -2.66 | 0.552 | -1.17 | -0.891 | -0.101 | -0.13 | -0.18 | -0.25 | -0.858 | 0.922 | 0.112 (inactive) | 0.0026 | -0.0937 | -0.0716 | -0.519 | -0.283 | -0.113 | 0.249 | -0.629
12 | C[C@@H]1C=CCC(=O)OC[C@H](C)C(=O)N[C@@H](C)C(=O)OC1 | -0.0639 | -0.512 | 0.409 | -0.556 | -0.897 | -0.0721 | 0.178 | -0.141 | 0.789 | -0.194 | -0.171 | 0.215 (inactive) | -0.0647 | -0.144 | -0.385 | -0.466 | 0.369 | 0.175 | 0.71 | 0.155
